High-throughput results deposited in PubChem by National Center for Advancing Translational Sciences (NCATS).
Most compounds without a hit are left out; they make up all but 8.9% or so of the library.
MCF10A rereplic: A quantitative high throughput screen for small molecules that induce DNA re-replication in MCF 10a normal breast cells; actives 2.9% (n = 350,000); MCF 10A DNA re-replication, Hoechst nuclear intensity, 48 h; Potency, µM (highest dose often 46.1 µM), for inactives: at the highest dose activity, positive = re-replication, usual class: activators; AID 624296, 2012; also: potency is read from the fitted curve at half-maximal effect; % of control where 0% means no effect; nearly all actives have a fitted effect of over 50% in size
KB-3-1 tox: qHTS assay for MDR1-selective chemotherapeutics: Primary screen using the parental adenocarcinoma cell KB-3-1. Potency, µM (series often up to 46.1 µM), hits mostly cytotoxic. KB-3-1 viability, CellTiter-Glo ATP luminescence, 72 h. AID 1347075, 2019. actives 1.4% (n = 400,000); also: potency is read from the fitted curve at half-maximal effect; % is scaled to controls: 0 for no effect and ±100 for the full control effect; nearly all actives have a fitted effect of over 60% in size
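Parental KB-3-1 adenocarcinoma cells in phenol-red-free DMEM with 10% FBS were pin-treated with compounds at several concentrations, incubated 72 h at 37 °C, and viability read by CellTiter-Glo luminescence; concentration-effect curves were fitted after normalization.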
KB-V1 MDR tox: qHTS assay for MDR1-selective chemotherapeutics: Primary screen using the drug-selected MDR subline cells KB-V1; KB-V1 MDR cells viability, CellTiter-Glo, 72 h; Potency, µM (highest dose often 46.1 µM), hits mostly cytotoxic; actives 3.4% (n = 400,000); AID 1347076, 2019; also: potency is read from the fitted curve at half-maximal effect; % is scaled to controls: 0 for no effect and ±100 for the full control effect; nearly all actives have a fitted effect of over 60% in size
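KB-V1, DMEM (no phenol red) + 10% FBS; cpd pin-transferred, titration series; 72 h, 37 degrees C; CellTiter-Glo, luminescence. Data normalized, curve-fit.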
DRD3 antagonist: qHTS of D3 Dopamine Receptor Antagonist: qHTS; D(3) dopamine receptor (Homo sapiens), P35462; D3R cells, DiscoveRx beta-arrestin luminescence, antagonist mode; active compounds read low; max response, negative = inhibition, %; actives 2.5% (n = 360,000); AID 652054, 2013; in the data active = max response below about -50%; inconclusive = no clear call, values can overlap the other calls; also: % is scaled to controls: 0 for no effect and ±100 for the full control effect
Target sequence (P35462 whole entry, looked up): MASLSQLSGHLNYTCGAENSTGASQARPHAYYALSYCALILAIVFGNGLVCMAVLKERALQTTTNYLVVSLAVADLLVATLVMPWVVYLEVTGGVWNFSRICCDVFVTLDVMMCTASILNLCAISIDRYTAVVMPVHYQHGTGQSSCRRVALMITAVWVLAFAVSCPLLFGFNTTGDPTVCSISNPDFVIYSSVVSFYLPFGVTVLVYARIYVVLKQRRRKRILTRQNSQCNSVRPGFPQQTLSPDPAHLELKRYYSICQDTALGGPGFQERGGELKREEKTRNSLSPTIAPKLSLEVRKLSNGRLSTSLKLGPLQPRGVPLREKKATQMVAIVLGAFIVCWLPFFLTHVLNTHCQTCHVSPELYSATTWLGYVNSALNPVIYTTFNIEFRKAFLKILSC
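Cells expressing the human receptor were seeded at 1500 cells/well, incubated overnight at 37 degrees C in 5% CO2, then exposed to library compounds with dopamine controls for 90 minutes at 37 degrees C before luminescent detection.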
SW480 rereplic: A quantitative high throughput screen for small molecules that induce DNA re-replication in SW480 colon adenocarcinoma cells; AID 624297, 2012; Potency, µM (series often up to 46.1 µM), inactives show at the top dose re-replication activation, most hits filed as activators; actives 1.8% (n = 340,000); SW480 DNA re-replication, Hoechst DNA content imaging, 48 h; also: potency is read from the fitted curve at half-maximal effect; % of control where 0% means no effect; nearly all actives have a fitted effect of over 55% in size
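Quantitative HTS format with DMSO vehicle controls; 48 hr drug incubation at 37 C, then 40 min Hoechst staining and scanning imager measurement at 405 nm excitation.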
DRD3 agonist: qHTS of D3 Dopamine Receptor Agonist: qHTS. D3R DiscoveRx beta-arrestin cells, luminescence, 90 min. max activation, %. actives 0.58% (n = 410,000); in the data active = max activation above about 30%; also: 0% is about no effect
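Agonist-mode cell screen: cells plated at 1500/well and incubated overnight at 37 °C, then exposed to library compounds for 90 min at 37 °C. Detection reagent was added for 30–60 min at room temperature, and luminescence was read.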
An asterisk follows results filed as active; i = inactive; ? = inconclusive; / = no result given; [ ] = another dose, or the depositor's remark. Unless noted, calls follow the shape of the dose curve; as a rule, active = well fitted curve in the direction sought with a large enough effect; inconclusive = small, poorly fitted or top-dose-only effect, or another doubt; inactive = no such curve, though single readings can be large; an effect the other way counts as inactive or inconclusive.

SMILES	MCF10A rereplic	KB-3-1 tox	KB-V1 MDR tox	DRD3 antagonist	SW480 rereplic	DRD3 agonist
O=C1NC(=O)C2(CCCc3ccc(N(CCCl)CCCl)cc32)N1 (configuration not stated)	18.4µM*	i	i	4.5	16.4µM*	11.7
Cc1ccccc1Cn1cccc(C(=O)Nc2cc(Cl)ccc2C#N)c1=O	/	i	?	/	/	3.6
CCN1CC=C(c2c[nH]c3ccccc23)CC1	1.3%	i	i	-70.7*	0.2%	-12.6
CC(C)(C)n1cccc1/C=C1\C(=O)NC(=O)N(c2ccccc2)C1=O	12.3%	i	i	16.1	5.8%	-1.1
CCOC(=O)C(O)(c1ccc(N(CC)S(=O)(=O)c2ccc(C)cc2)cc1)C(F)(F)F (configuration not stated)	?	i	18.4µM*	-28.6	?	-20.3
Cc1cccc(-c2nn3c(=O)cc(CN4CCN(C(=O)COc5ccc(Cl)cc5)CC4)nc3s2)c1	/	i	i	/	/	-3.5
CN1CCC(N(C)c2ncnc3ccc(Br)cc23)CC1	7.9%	i	i	-5.6	3.9%	-26.2
CC(C)(COC(=O)C(c1ccccc1)c1ccccc1)CN1CCOCC1	?	i	i	-24.7	11.5%	-12.2
CCOC(=O)CCCc1cc[c]([Sb](=[O])([OH])[OH])cc1	/	i	i	/	/	/
Cc1cccc(N2C(=O)NC(=O)/C(=C\c3cccn3-c3ccc(Cl)cc3)C2=O)c1	?	?	18.4µM*	-16.8	?	-12.2
CC(C)Oc1cccc(NC(=O)c2ccccc2C(F)(F)F)c1	/	/	/	/	/	-24.9
Clc1ccc(CS[C@@H](Cn2ccnc2)c2ccc(Cl)cc2Cl)cc1	?	/	/	/	-3.7%[20.6 µM]	/
CCC1CN2CCc3cc(OC)c(OC)cc3C2CC1CC1NCCc2c1[nH]c1ccc(O)cc21 (configuration not stated)	?	0.411µM*	i	0.7	?	-7.4
O=C(CCN1CCOCC1)Nc1ccc(Br)cc1C(=O)c1ccccc1	?	i	i	0.0	-3.0%	-4.6
CC(C)OCCCNC(=O)c1c(N)n(Cc2cccs2)c2nc3ccccc3nc12	1.84µM*	?	?	70.7	3.66µM*	6.3
Cc1ccccc1CN1CCCN(Cc2ccc(Cl)cc2)S1(=O)=O	26.1%	i	i	?	-1.5%	-0.8
CC(=O)c1cn(Cc2ccc(F)cc2)c2ccccc12	?	i	?	?	2.4%	-1.1
COc1ccccc1CC(=O)Nc1ccc2c(c1)OC1(CCCC1)O2	0.3%	i	i	-9.3	?	-11.7
c1ccc2c(CCNC3CCCCC3)c[nH]c2c1	-12.1%	i	i	-22.4	20.6µM*	-4.4
CN1C(=O)/C(=C/c2ccc(N3CCCCCC3)o2)C(=O)NC1=S	?	i	i	-55.9*	-3.3%	2.3
CCC(=O)O[C@]1(c2ccccc2)CCN(C)C[C@H]1C	/	/	/	/	/	-19.2
CC1CCN(C(CC(=O)c2ccccc2)C(=O)c2ccccc2)CC1 (configuration not stated)	3.66µM*	i	i	-79.0*	6.51µM*	-20.0
CC(C)CCNC(=O)CSc1nc2ccccc2c(=O)[nH]1	1.7%	i	16.4µM*	-16.3	-12.0%	-1.4
COC(=O)C1=C(c2ccc(-c3ccccc3)c(F)c2)C[C@@H]2CC[C@H]1N2C(=O)N1CCCCC1	?	i	?	-22.9	-57.5%[9.22 µM]	-19.8
O=C(Nc1ccc(F)cc1)OC1CN2CCC1CC2 (configuration not stated)	8.2µM*	i	i	-2.2	10.8%	3.0
SMILES	MCF10A rereplic	KB-3-1 tox	KB-V1 MDR tox	DRD3 antagonist	SW480 rereplic	DRD3 agonist
CCC(C(N)=O)N1CCCC1=O (configuration not stated)	-2.7%	/	/	/	-2.1%	-13.6
CC(C)(C)c1ccc(/C=C2\Oc3cc(OC(=O)N4CCOCC4)ccc3C2=O)cc1	14.6µM*	i	i	29.7	?	8.5
CCCCCc1cc(O)c2c(c1)OC(C)(C)[C@@H]1CCC(C)=C[C@@H]21	/	/	/	/	/	8.0
CC12CC1(C)C(=O)N(c1cc(Cl)cc(Cl)c1)C2=O (configuration not stated)	-0.7%	i	i	-56.4*	15.0%	1.3
COc1ccc(CC2C(=O)NC(C)C(=O)N(C)C3C(=O)N(C)C(Cc4ccc(O)c(c4)Oc4ccc(cc4)C3O)C(=O)NC(C)C(=O)NC(C)C(=O)N2C)cc1 (configuration not stated)	0.259µM*	0.164µM*	i	-5.7	?	-0.4
CC(C)CNC(=O)c1c(N)n(Cc2ccc3c(c2)OCO3)c2nc3ccccc3nc12	?	?	?	86.7	2.59µM*	7.1
CC(C)CCn1c(N)c(C(=O)NCc2cccs2)c2nc3ccccc3nc21	1.46µM*	i	i	-15.7	5.8µM*	0.2
CC[C@@H](CO)NC(=O)[C@@H]1C=C2c3cccc4c3c(cn4C)C[C@H]2N(C)C1	8.3%	i	i	-93.0*	-3.7%	-88.1
CCCCCCC(C)(C)c1ccc([C@@H]2C[C@H](O)CC[C@H]2CCCO)c(O)c1	-3.7%	?	?	102.2	12.7%	69.7*
CN1CCC(O)(c2ccc(F)cc2)C(C(=O)c2ccc(F)cc2)C1 (configuration not stated)	26.6µM*	/	/	/	?	2.1
[Cl-].[Cl-].[Hg+2]	?	/	/	/	?	-25.0
C#CC1(O)CCC2C3CCC4=CC(=O)CCC4(C)C3CCC21C (configuration not stated)	4.9%	/	/	/	-2.4%	/
CCN(c1ccc(C(O)(C(=O)OC)C(F)(F)F)cc1)S(=O)(=O)c1ccc(C)cc1 (configuration not stated)	-0.8%	i	?	-12.0	2.7%	-16.3
